Data from PubChem BioAssay.
“And” between values parts separate entries of the source, which are not always exact repeats. Equal values may be shown once. The source made the active and inactive calls.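 The calls were made as follows, unless noted: active = compounds whose cell count with miR-34 switched on is under 0.7 times the count with it off; inactive = the rest.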 *1 amine or outer side, *2 acyl side, *3 side chain or, on linkers, in order; H or OH if unused. Where a SMILES comes first, the peptide text is derived from it. Bridges are numbered along the chain shown (N, C = ends). [ ]: non-standard residue; d: D form. The star is where a group is joined. ξ: configuration not given here. pTerphenylCO(4''-OnC5H11) = CCCCCOc1ccc(-c2ccc(-c3ccc(C(=O)*)cc3)cc2)cc1; ξOrn(4,5-diOH) = O=C(C(CC(O)C(O)N[*:3])N[*:1])[*:2]; ξhTyr(βξ-OH,γξ-OH) = NC(C(=O)O)C(O)C(O)c1ccc(O)cc1; ξPro(3ξ-OH,4ξ-Me) = CC1CNC(C(=O)O)C1O; Hyp = O=C(O)[CH]1C[CH](O)CN1

How the values were obtained:
[1] = sensitizers of A549 cells to miR-34 induction, primary screen, imaging, A549 dox-inducible miR-34, nuclei and caspase counts (AID 1347080); conditions: A549 miR-34 inducible, Hoechst nuclei count, 48 h
[2] = survival rescue of mitochondrial mutant cells in low glucose, primary screen, MELAS cybrids, Rieske KO mouse fibroblasts, CellTiter-Glo (AID 1508586;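 active = mean z-score across replicates of 1.96 or higher in either the MELAS or the Rieske mutant cell line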;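 also: z relative to plate mean and SD of compound and empty wells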)
[3] = stronger effect = lower value, cell number ratio, induced over uninduced
[4] = measured here: relative caspase fold change +Dox/-Dox
[5] = measured here: total cells with miR-34 induction, stronger effect = lower value
[6] = measured here: total cells without miR-34 induction
[7] = MELAS cybrid survival, CellTiter-Glo 48 h, stronger effect = higher value
[8] = Rieske KO mouse fibroblast survival, CellTiter-Glo 72 h
Also: test concentration not given here.

SMILES | fold change [1, 3] | fold change [1, 4] | cell count [1, 5] | cell count [1, 6] | z-score [2, 7] | z-score [2, 8]
CC1(C)O[C@@H]2C[C@H]3[C@@H]4C[C@@H](F)C5=CC(=O)C=C[C@]5(C)[C@]4(F)C(O)C[C@]3(C)[C@@]2(C(=O)CO)O1 (stereo partly specified) | 0.861 (inactive) | 0.94 | 5980 | 6950 | -0.367 (inactive) | -0.28
CCc1cc2c(cc1CC)CC(NCC(O)c1ccc(O)c3[nH]c(=O)ccc13)C2 (stereo unspecified) | 1.01 (inactive) | 0.491 | 7460 | 7410 | -0.199 (inactive) | -0.118
CC(C)(C)c1cc(C(=O)C(C#N)=NNc2cccc(Cl)c2)no1 | 0.873 (inactive) | 0.45 | 4320 | 4950 | -0.557 (inactive) | -3.22
COc1cc2c(c(OC)c1OC)-c1c(cc3c(c1OC)OCO3)CC(C)C(C)C2 (stereo unspecified) | 0.915 (inactive) | 1.02 | 7770 | 8490 | -0.0751 (inactive) | -0.149
O=C(c1cn(Cc2cncn2Cc2ccc(Br)cc2)cc1-c1cccc2ccccc12)N1CCOCC1 | 0.999 (inactive) | 0.553 | 3260 | 3270 | -0.128 (inactive) | -1.26
Cc1cc(C(N)=O)ccc1-n1c(CCC(=O)O)ccc1-c1ccc(-n2ccnc2)cc1 | 0.953 (inactive) | 0.396 | 9360 | 9820 | -0.283 (inactive) | 0.463
CN(C)CCC=C1c2ccccc2Sc2ccc(Cl)cc21 | 1.02 (inactive) | 0.667 | 7540 | 7420 | -0.469 (inactive) | -0.0938
CC(C)Oc1ccc(C(=O)NC(CNC(=O)CN(C)C)Cc2ccc(-c3cn4cccc(C(C)O)c4n3)cc2)cc1Cl (stereo unspecified) | 1 (inactive) | 0.389 | 1600 | 1590 | 1.36 (inactive) | -2.78
CC(C)CN(C[C@H](O)[C@@H](Cc1ccccc1)NC(=O)O[C@@H]1CO[C@H]2OCC[C@H]21)S(=O)(=O)c1ccc(N)cc1 | 0.938 (inactive) | 0.791 | 7440 | 7930 | -0.364 (inactive) | 0.28
CN1CCC(NC(=O)c2cc(-c3c(O)cc(O)cc3Oc3ccc([N+](=O)[O-])cc3)on2)CC1 | 1.08 (inactive) | 0.376 | 2520 | 2330 | 2.88 (active) | -1.28
COc1c(C)c(C(=O)c2ccc(N)c(C(=O)O)c2)n2ccccc12 | 0.908 (inactive) | 0.344 | 7600 | 8370 | 0.355 (inactive) | -2.17
N#CSc1cc(SC#N)c(N)nc1N | 1.07 (inactive) | 0.703 | 1940 | 1820 | -0.481 (inactive) | -2.9
CCC1OC(=O)CC(O)C(C)C(O[C@H]2OC(C)C(O[C@H]3C[C@@](C)(O)C(O)C(C)O3)C(N(C)C)C2O)C(CC=O)CC(C)C(=O)C=CC(C)=CC1COC1OC(C)C(O)C(OC)C1OC (stereo partly specified) | 0.9 (inactive) | 0.768 | 8760 | 9740 | -0.254 (inactive) | -0.134
CCN1C(=CC(C)=O)Sc2ccc(OC)cc21 | 0.889 (inactive) | 0.354 | 6850 | 7700 | 0.342 (inactive) | 1.67
O=CC(O)C(O)C(O)CO (stereo unspecified) | 0.913 (inactive) | 0.975 | 7900 | 8650 | 0.55 (inactive) | -0.188
COc1cc2ncnc(Sc3nnc(C)s3)c2cc1OC | 0.954 (inactive) | 0.244 | 5380 | 5640 | 2.8 (active) | 1.21

SMILES | fold change [1, 3] | fold change [1, 4] | cell count [1, 5] | cell count [1, 6] | z-score [2, 7] | z-score [2, 8]
NS(=O)(=O)c1ccc(NC(=O)Nc2ccc(F)cc2)cc1 | 0.971 (inactive) | 0.438 | 8130 | 8360 | -0.152 (inactive) | -0.0443
Oc1ccc(C2COc3cc(O)ccc3C2)cc1 (stereo unspecified) | 1.04 (inactive) and 0.979 (inactive) | 1.09 and 0.678 | 6090 and 7580 | 5860 and 7740 | -0.326 (inactive) | -0.182
Cc1cc(=O)oc2c(C=O)c(O)ccc12 | 0.88 (inactive) | 0.552 | 8210 | 9320 | -0.241 (inactive) | 0.915
COC(=O)NC(C(=O)NC(Cc1ccccc1)C(O)CN(Cc1ccc(-c2ccccn2)cc1)NC(=O)C(NC(=O)OC)C(C)(C)C)C(C)(C)C (stereo unspecified) | 0.891 (inactive) | 0.981 | 6490 | 7280 | -0.349 (inactive) | 0.446
CC(C)(C)c1cc(C=C(C#N)C(N)=S)cc(C(C)(C)C)c1O | 0.89 (inactive) | 0.706 | 3790 | 4260 | -0.383 (inactive) | -0.375
C=C1C[C@@]2(O)O[C@@]3(CC2C(C)C)C(C)CC[C@@H]13 (stereo partly specified) | 0.988 (inactive) | 0.924 | 9960 | 10100 | -0.407 (inactive) | 0.387
CCCN(CCc1cccs1)C1CCc2c(O)cccc2C1 (stereo unspecified) | 0.911 (inactive) | 0.584 | 8660 | 9500 | -0.281 (inactive) | -0.2
CCOc1cc(C(CS(C)(=O)=O)N2C(=O)c3cccc(NC(C)=O)c3C2=O)ccc1OC (stereo unspecified) | 0.919 (inactive) | 0.498 | 8660 | 9420 | -0.371 (inactive) | -0.546
CCCCCOc1ccc(-c2ccc(-c3ccc(C(=O)NC4CC(O)C(O)NC(=O)C5C(O)C(C)CN5C(=O)C(C(C)O)NC(=O)C(C(O)C(O)c5ccc(O)cc5)NC(=O)C5CC(O)CN5C(=O)C(C(C)O)NC4=O)cc3)cc2)cc1 (stereo not drawn) ({pTerphenylCO(4''-OnC5H11)}-[ξOrn(4,5-diOH)]T[Hyp][ξhTyr(βξ-OH,γξ-OH)]T[ξPro(3ξ-OH,4ξ-Me)]; lactam 1-C; configuration not given here) | 0.963 (inactive) | 0.515 | 5590 | 5810 | 0.0456 (inactive) | -0.136
CC1C[C@@H]2[C@@H](C(O)C[C@@]3(C)[C@H]2CC[C@@]3(O)C(=O)CO)[C@@]2(C)C=CC(=O)C=C12 (stereo partly specified) | 0.787 (inactive) | 1.42 | 5500 | 6980 | -0.489 (inactive) | -0.516
O=c1[nH]c(=O)n(C2CC(O)C(CO)O2)cc1C(F)(F)F (stereo unspecified) | 1.15 (inactive) | 0.574 | 1670 | 1450 | -0.198 (inactive) | -0.513
CC(C)c1nc(CN(C)C(=O)NC(CCN2CCOCC2)C(=O)NC(CCC(Cc2ccccc2)NC(=O)OCc2cncs2)Cc2ccccc2)cs1 (stereo unspecified) | 0.977 (inactive) | 0.47 | 5730 | 5860 | -0.312 (inactive) | -0.261
CC1(C)O[C@@H]2C[C@H]3[C@@H]4CCC5=CC(=O)C=C[C@]5(C)[C@@H]4C(O)C[C@]3(C)[C@@]2(C(=O)CO)O1 (stereo partly specified) | 0.87 (inactive) | 1.16 | 5200 | 5970 | -0.511 (inactive) | -0.393
CCOC(=O)C(CCc1ccccc1)NC(C)C(=O)N1Cc2ccccc2CC1C(=O)O (stereo unspecified) | 0.963 (inactive) | 1.71 | 8090 | 8400 | 0.0216 (inactive) | -0.419
CC(=NNC(=S)N1CCC1)c1ccccn1 | 0.887 (inactive) | 0.742 | 1950 | 2200 | 7.64 (active) | -5.36
